Compound activity: PubChem, National Center for Advancing Translational Sciences (NCATS)
NS1 function inh = influenza NS1 inhibition | Potency, µM (series often up to 46.1 µM) | 270,000 compounds, 0.4% hits | AID 2326; calls by dose curve; also: actives are rising curves; nearly all actives have a fitted effect of over 50% in size
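In this qHTS, NS1 from influenza A is expressed in budding yeast, where it slows growth. Cells are switched from glucose to 2% galactose medium (pH 6.0, -URA), treated with compound, and growth recovery is read at OD600.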
Pf growth 96h = P. falciparum growth inhibition at 96 hour, primary screen for plastid delayed-death inhibitors | P. falciparum luciferase reporter growth, 96 h | Potency, µM (titrated, usually from 28.7 µM), usual class: inhibitors | 320,000 compounds, 6.9% hits | AID 504834
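Plates of compound plus infected erythrocytes (2% hematocrit, 0.05% parasitemia final) incubate 96 hours, 37 C, 5% CO2. Detection reagent added; reduced luminescence from the parasites' luciferase reporter flags inhibition.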
Pf growth 48h = inhibits P. falciparum growth in the first generation, 48 h; P. falciparum luciferase growth in erythrocytes, 48 h; Potency, µM (titrated, usually from 28.7 µM), hits mostly inhibitors; 310,000 compounds, 5.9% hits
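Here the parasites carry a stable luciferase gene and grow inside erythrocytes in Albumax-based RPMI medium with compound for one erythrocytic cycle. Activity is scored as loss of luminescent signal.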
Shiga inhibitor = blocks Shiga toxin action in Vero cells; Vero cells, Shiga toxin protein synthesis inhibition reporter; inhibition, % at 38.7 µM; 290,000 compounds, 9.2% hits; AID 2315; in the data active = inhibition mostly above about 28%, no sharp cut-off; inactive = mostly below about 43%
FBPA Giardia inh = blocks Giardia fructose-bisphosphate aldolase activity; purified Giardia FBPA; 290,000 compounds, 0.71% hits; Potency, µM (highest dose often 59.6 µM), actives largely listed as inhibitors; A8B2U2; also: nearly all actives have a fitted effect of over 55% in size
Target sequence (A8B2U2 whole entry, looked up): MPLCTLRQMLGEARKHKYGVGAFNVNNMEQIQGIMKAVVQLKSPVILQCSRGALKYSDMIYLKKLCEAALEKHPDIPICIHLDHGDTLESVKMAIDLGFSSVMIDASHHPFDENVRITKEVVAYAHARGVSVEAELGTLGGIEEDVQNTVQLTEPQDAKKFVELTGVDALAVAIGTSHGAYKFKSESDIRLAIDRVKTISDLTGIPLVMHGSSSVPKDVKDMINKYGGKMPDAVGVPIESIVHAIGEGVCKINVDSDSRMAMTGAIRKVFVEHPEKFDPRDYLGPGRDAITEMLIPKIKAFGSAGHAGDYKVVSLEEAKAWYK
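40 nM FBPA preincubated 10 min at RT with compound (up to 57.5 uM final), then substrate plus GAPDH/TPI/NAD/arsenate coupling and diaphorase/resazurin added. Fluorescence read after 20 min at RT, 525/598 nm.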
Cycloheximide cs = counter-screen for Shiga toxin inhibitors: cycloheximide protein synthesis inhibition. max response, %. cell reporter, cycloheximide protein synthesis inhibition counterscreen. 300,000 compounds, 12% hits. AID 2314; in the data active = max response mostly above about 13%, no sharp cut-off; inactive = mostly below about 14%; also: read at 38.3 µM for the half of the compounds with a filed dose
NS1 inh valid = influenza NS1 function inhibition validation. shares compounds with NS1 function inh. influenza NS1 function cell assay, 15-point titration. 1,400 tested, under 10 active. activity change, negative = inhibition, % at 32.9 µM; calls by dose curve
Flu PR8 replic = influenza NS1 inhibitors: inhibition of influenza A/PR/8/34 replication; virus titer (log TCID50), log10 TCID50 at 5 µM; 95 compounds, 30% hits; shares compounds with NS1 function inh; MDCK infected influenza A/PR/8/34, virus titer TCID50; hits give low values; call rule not given here
A number is an active result; . = inactive; ? = inconclusive; / = not tested or not shown; + = active, no number; ! = not confirmed by another sample. The list is not random: actives were taken first. Their share in the collection is about 21%. Unless noted, calls follow the shape of the dose curve; as a rule, active = well fitted curve in the direction sought with a large enough effect; inconclusive = small, poorly fitted or top-dose-only effect, or another doubt; inactive = no such curve, though single readings can be large; an effect the other way counts as inactive or inconclusive.

SMILES	NS1 function inh	Pf growth 96h	Pf growth 48h	Shiga inhibitor	FBPA Giardia inh	Cycloheximide cs	NS1 inh valid	others
COc1ccc(C2/C=C\CN(C(=O)NC(C)C)CC(=O)N2Cc2ccc(F)cc2)cc1 (stereo unspecified)	.	.	.	.	.	.	/
O=C(CNC(=O)[C@@H]1Cc2ccccc2CN1)Nc1ccc2c(c1)OCO2	.	.	.	.	/	.	/
COc1ccc(CNC(=O)CCCCCn2c(SCC#N)nc3cc4c(cc3c2=O)OCO4)cc1	11µM	.	?	.	.	.	.
C[C@]12C=CC(=O)C=C1CCC1C2=CC[C@]2(C)[C@@H](C(=O)CN3CCN(c4cc(N5CCCC5)nc(N5CCCC5)n4)CC3)CC[C@@H]12 (stereo partly specified)	35µM	/	/	/	.	/	?
CC(=O)Nc1ccc(Sc2ccccc2C(=O)O)cn1	.	?	.	.	.	.	/
COc1ccc(NC(=O)C(C)Oc2ccc(/C(C)=N\O)cc2)cc1 (stereo unspecified)	.	.	?	.	.	.	/
CC(=O)c1ccc(OCCCCCCCOc2ccc(C(C)=O)cc2)cc1	.	?	.	/	.	.	/
CCCOc1ccc(/C=C/C(=O)Nc2ccc([N+](=O)[O-])cc2)cc1	.	?	?	.	.	.	/
COc1cccc(CNC(=O)CN2C(=O)c3ccccc3S2(=O)=O)c1	/	.	.	/	/	/	/
COC(=O)C1=C(C)NC2=C(C(=O)CCC2)C1c1cn(Cc2ccc(Cl)cc2Cl)nc1-c1ccccc1 (stereo unspecified)	13µM	1.9µM	2.6µM	.	.	.	.
O=[N+]([O-])c1cc(S(=O)(=O)Nc2ccccc2)ccc1N1CCN(c2ccc(O)cc2)CC1	14µM	?	.	.	?	.	.
C=CCn1c(SCC(=O)N(CC)CC)nc(O)cc1=O	2.5µM	.	.	.	.	.	.
CCOC(=O)N1CCN(C(=O)c2ccc3c(c2)NC(=O)/C(=C\c2cccc(C)c2)S3)CC1	.	?	?	.	.	.	/
CCCn1c(SCC(=O)NNC(=O)c2ccccc2)nnc1-c1cccnc1	?	.	.	.	.	.	.
CCCOc1ccc(NC(=O)CC2C(=O)N(Cc3ccccc3)C(=S)N2Cc2cccs2)cc1 (stereo unspecified)	3.55µM	?	?	.	.	22.1	.
COc1ccc(C=C(c2nc3ccccc3s2)c2nc3ccccc3s2)cc1O	16µM	?	?	+	.	89	.
CC(C)[C@@]1(NC(=O)[C@@H]2C[C@@H]3c4cccc5[nH]cc(c45)C[C@H]3N(C)C2)O[C@@]2(O)C3CCCN3C(=O)[C@H](Cc3ccccc3)N2C1=O (stereo partly specified)	5.6µM	/	/	/	.	/	?
CCN(CC)C(=O)CSc1nc2ccccc2c(=O)n1-c1ccccc1OC	35µM	.	?	.	.	.	.
NS(=O)(=O)c1ccc(CCNC/C=C/c2ccccc2)cc1	.	?	.	.	?	.	/
CCOC(=O)N1CCN(S(=O)(=O)N2CCCC(C(=O)NCc3ccc(OC)cc3)C2)CC1 (stereo unspecified)	?	.	.	.	.	.	.
O=C(CCc1ccc(O)cc1)c1c(O)cc(O)cc1O	13µM!	?	?	.	.	20	.
Nc1cc(-c2ccccc2)nn1Cc1ccc(Cl)cc1	.	.	?	.	.	.	/
COc1ccc(N2C(N)=C(C#N)C(c3cccnc3)C3=C2CC(C)(C)CC3=O)cc1 (stereo unspecified)	?	.	?	.	.	.	.
NNC(=O)CNC(c1ccccc1)c1cc(Br)ccc1NC(=O)CCN1CCOCC1 (stereo unspecified)	10µM	9.3µM	12µM	.	.	.	?
Cc1ccc(CS(=O)(=O)c2ccccc2-c2nnc(-c3ccc(Cl)cc3)o2)cc1	.	.	.	.	.	.	/
SMILES	NS1 function inh	Pf growth 96h	Pf growth 48h	Shiga inhibitor	FBPA Giardia inh	Cycloheximide cs	NS1 inh valid	others
Cc1cccc(C(=O)NN2C(=O)C3C(c4ccccc4)C=CC(c4ccccc4)C3C2=O)c1 (stereo unspecified)	3.2µM	.	.	.	.	.	.
Cc1ccc(C(=O)NCC(=O)N2CCCC(C(F)(F)F)C2)s1 (stereo unspecified)	/	.	.	/	/	/	/
CC1CC(C)CN(S(=O)(=O)N2CCCC(C(=O)NCc3ccccc3Cl)C2)C1 (stereo unspecified)	?	.	.	.	.	.	.	Flu PR8 replic=.
CCn1c2ccccc2c2cc(NC(=O)COC(=O)c3cccc(S(=O)(=O)NC)c3)ccc21	10µM	.	.	.	.	.	.	Flu PR8 replic=7.33
O=C(c1cccc(F)c1)N1CCc2ccccc2C1	?	.	.	55.5	.	40.1	.
Cc1c(Cl)cccc1NC(=O)CCN1C(=O)NC(C)(C)C1=O	/	.	.	/	/	/	/
CCc1cccc(C)c1NC(=S)NCc1ccc2c(c1)cc(C)n2C	14µM	6.6µM	?	.	.	.	.
O=C1CCC/C(=N/NC(=O)c2ccc(CN3c4cccc5cccc(c45)S3(=O)=O)cc2)C1	14.1µM	?	.	.	.	.	.
COc1cc(C(=O)Nc2c(C)cc(C)cc2C)c(Br)c(OC)c1OC	/	.	.	.	.	.	/
Brc1ccc(-c2nnc3n2C2(CCCC2)Cc2ccccc2-3)o1	.	.	.	.	.	.	/
CCOC(=O)c1cccnc1	/	.	.	/	/	/	/
CC(N)=NCCCC(N)C(=O)O (stereo unspecified)	.	/	/	/	.	/	/
CC1C/C(=N\NC(=S)NCc2ccccc2)CC(C)(C)C1 (stereo unspecified)	?	4.1µM	/	.	.	.	?
CC(=O)Nc1nc(CCN2C(=O)c3ccccc3C2=O)cs1	/	?	.	.	.	.	/
O=C(COC(=O)CNC(=O)c1ccc(Cl)cc1Cl)NCc1ccco1	/	.	.	/	/	/	/
Cc1cccc(OCCCC(=O)Nc2nnc(C3CCCO3)s2)c1C (stereo unspecified)	.	.	.	.	.	.	/
CCOC(=O)c1cc(-c2ccccc2)sc1NC(=O)COC	.	.	.	.	.	.	/
CCCn1c(C)cc(/C=C(\C#N)C(=O)OCC(=O)NC(=O)NC(C)(C)C)c1C	3.16µM	/	.	.	.	.	.
CCOC(=O)C1=C(C)NC2=C(C(=O)CCC2)C1c1cn(Cc2ccc(Cl)cc2Cl)nc1-c1ccccc1 (stereo unspecified)	?	0.74µM	0.12µM	.	.	.	.	Flu PR8 replic=.
O=C(NCC1CCCCC1)c1cc(Br)ccc1Cl	.	.	.	.	.	.	/
Cc1ccc(CC(=O)Nc2ccc(S(=O)(=O)N3CCOCC3)cc2)cc1	?	.	.	.	.	.	.
